In PubChem BioAssay (Tox21):
Where “and” joins values, the source holds several entries; their conditions need not be identical. Identical values can stand only once. Results filed as inconclusive are left out. More than one record can exist for a structure, and the calls need not agree. Calls of active or inactive are those of the source. Calls come from the whole dose curve; as a rule, active = well fitted curve in the direction sought with a large enough effect in the repeat runs; inconclusive = weak or mixed curves; inactive = no such curve, though single readings can be large; an effect the other way counts as inactive or inconclusive.

Experiments:
[1] = biological target: Cytochrome P450 2C19 (Homo sapiens) (UniProt P33261); test: Cytochrome P450 Family 2 Subfamily C Member 19 (CYP2C19) small molecule antagonists: luciferase reporter qHTS assay (AID 1671197); settings: P450-Glo CYP2C19 enzyme, luciferin luminescence, 1 h; series mostly up to 52.9 µM; note: nearly all actives have a fitted effect of over 65% in size
Outline: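 CYP2C19 P450-Glo, 1536-well qHTS. Cpd + enzyme/proluciferin substrate 10 min RT; + NADPH regen, 37C 1 h; stop with luciferin detection reagent, 20 min RT, luminescence (RLU). Pos ctrl ketoconazole.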

[2] = biological target: Cytochrome P450 2C9 (Homo sapiens) (UniProt P11712); test: Cytochrome P450 Family 2 Subfamily C Member 9 (CYP2C9) small molecule antagonists: luciferase reporter qHTS assay (AID 1671198); settings: P450-Glo CYP2C9 enzyme assay, luciferin luminescence; series mostly up to 53 µM; note: nearly all actives have a fitted effect of over 50% in size
Outline: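 Enzyme-substrate mix preincubated with compound 10 min at room temperature; reaction started with NADPH regeneration solution, 1 h 37C. Luminescent luciferin product read after 20 min detection reagent.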

[3] = biological target: Cytochrome P450 1A2 (Homo sapiens) (UniProt P05177); test: Cytochrome P450 Family 1 Subfamily A Member 2 (CYP1A2) small molecule antagonists: luciferase reporter qHTS assay (AID 1671199); settings: P450-Glo CYP1A2 enzyme, luciferin luminescence, 1 h; series mostly up to 53 µM; note: nearly all actives have a fitted effect of over 50% in size
Outline: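 Human CYP1A2 activity measured with a P450-Glo proluciferin substrate; compounds in DMSO preincubated 10 min at room temperature with enzyme-substrate mix, then NADPH regeneration system added for 1 h. Luciferin detection reagent, 20 min, luminescence read.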

[4] = biological target: Voltage-gated inwardly rectifying potassium channel KCNH2 (Homo sapiens) (UniProt Q12809); test: Human Ether-a-go-go-Related Gene (hERG) channel small molecule antagonists: fluorescence cell-based qHTS assay (AID 1671200); settings: hERG-U2OS cells, FluxOR thallium flux fluorescence; series mostly up to 76.8 µM; note: nearly all actives have a fitted effect of over 50% in size
Outline: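 Cell line hERG-U2OS; dye FluxOR II, 1 h RT dark; Tl+ stimulus; ex 480/em 540 nm, read each second for 2 min.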
Potency is the fitted concentration of half-maximal effect.

Cytochrome P450 1A2 (Homo sapiens), sequence (P05177 whole entry, looked up): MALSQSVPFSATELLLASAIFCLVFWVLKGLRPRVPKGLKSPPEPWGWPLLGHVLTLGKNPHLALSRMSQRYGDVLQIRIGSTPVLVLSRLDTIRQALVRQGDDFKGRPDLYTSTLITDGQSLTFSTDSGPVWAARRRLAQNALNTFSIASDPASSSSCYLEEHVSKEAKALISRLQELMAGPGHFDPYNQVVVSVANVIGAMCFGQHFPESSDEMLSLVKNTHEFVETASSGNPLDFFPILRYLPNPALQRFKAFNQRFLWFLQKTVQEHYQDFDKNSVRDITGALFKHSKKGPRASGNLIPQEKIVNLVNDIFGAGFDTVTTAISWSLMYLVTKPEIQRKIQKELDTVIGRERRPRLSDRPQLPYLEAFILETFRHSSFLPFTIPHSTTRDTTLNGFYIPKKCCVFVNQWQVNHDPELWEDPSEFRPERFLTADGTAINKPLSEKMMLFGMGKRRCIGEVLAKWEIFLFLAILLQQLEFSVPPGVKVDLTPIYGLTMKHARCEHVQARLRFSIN
Cytochrome P450 2C9 (Homo sapiens), sequence (P11712 whole entry, looked up): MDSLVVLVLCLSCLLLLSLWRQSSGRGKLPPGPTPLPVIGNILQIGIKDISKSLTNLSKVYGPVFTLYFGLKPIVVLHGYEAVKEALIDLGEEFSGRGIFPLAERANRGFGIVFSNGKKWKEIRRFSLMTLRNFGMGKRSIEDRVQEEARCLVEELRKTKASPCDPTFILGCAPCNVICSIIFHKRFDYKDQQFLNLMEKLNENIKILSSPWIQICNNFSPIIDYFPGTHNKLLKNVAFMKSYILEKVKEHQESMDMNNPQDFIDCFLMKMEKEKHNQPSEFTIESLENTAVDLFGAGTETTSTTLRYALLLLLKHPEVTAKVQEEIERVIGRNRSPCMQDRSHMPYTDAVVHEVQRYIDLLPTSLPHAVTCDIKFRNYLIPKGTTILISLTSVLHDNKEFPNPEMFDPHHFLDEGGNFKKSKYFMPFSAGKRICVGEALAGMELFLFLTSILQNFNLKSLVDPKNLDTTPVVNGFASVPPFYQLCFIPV
Voltage-gated inwardly rectifying potassium channel KCNH2 (Homo sapiens), sequence (Q12809 whole entry, looked up): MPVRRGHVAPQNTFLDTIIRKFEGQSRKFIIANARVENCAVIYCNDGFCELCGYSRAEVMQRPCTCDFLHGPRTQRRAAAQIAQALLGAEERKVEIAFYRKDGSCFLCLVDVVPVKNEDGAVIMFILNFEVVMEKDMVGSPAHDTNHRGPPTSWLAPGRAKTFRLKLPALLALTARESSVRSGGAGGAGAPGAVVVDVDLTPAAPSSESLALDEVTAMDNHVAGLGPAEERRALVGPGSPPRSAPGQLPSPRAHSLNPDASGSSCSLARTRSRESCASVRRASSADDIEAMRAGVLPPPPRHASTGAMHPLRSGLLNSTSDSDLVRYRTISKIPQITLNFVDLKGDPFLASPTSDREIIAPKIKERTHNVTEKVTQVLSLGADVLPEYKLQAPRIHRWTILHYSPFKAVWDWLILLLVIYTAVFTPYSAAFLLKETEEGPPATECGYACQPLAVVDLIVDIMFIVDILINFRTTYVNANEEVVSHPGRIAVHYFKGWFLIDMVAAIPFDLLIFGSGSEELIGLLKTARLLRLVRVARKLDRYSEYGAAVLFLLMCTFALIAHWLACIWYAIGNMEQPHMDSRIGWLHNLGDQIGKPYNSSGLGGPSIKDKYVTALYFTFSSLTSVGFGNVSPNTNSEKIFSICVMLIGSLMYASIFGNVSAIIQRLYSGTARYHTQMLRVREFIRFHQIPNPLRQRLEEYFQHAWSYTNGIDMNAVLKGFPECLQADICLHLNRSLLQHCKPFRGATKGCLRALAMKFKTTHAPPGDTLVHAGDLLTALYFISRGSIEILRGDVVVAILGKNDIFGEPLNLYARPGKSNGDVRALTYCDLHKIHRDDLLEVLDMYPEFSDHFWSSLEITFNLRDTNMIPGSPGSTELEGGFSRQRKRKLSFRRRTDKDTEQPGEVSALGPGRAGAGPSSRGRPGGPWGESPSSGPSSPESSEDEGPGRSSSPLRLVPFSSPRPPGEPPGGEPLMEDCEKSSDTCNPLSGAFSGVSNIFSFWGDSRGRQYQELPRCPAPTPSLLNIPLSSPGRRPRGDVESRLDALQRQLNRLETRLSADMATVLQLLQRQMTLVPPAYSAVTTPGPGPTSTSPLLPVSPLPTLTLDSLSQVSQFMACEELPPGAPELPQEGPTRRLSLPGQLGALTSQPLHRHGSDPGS
Cytochrome P450 2C19 (Homo sapiens), sequence (P33261 whole entry, looked up): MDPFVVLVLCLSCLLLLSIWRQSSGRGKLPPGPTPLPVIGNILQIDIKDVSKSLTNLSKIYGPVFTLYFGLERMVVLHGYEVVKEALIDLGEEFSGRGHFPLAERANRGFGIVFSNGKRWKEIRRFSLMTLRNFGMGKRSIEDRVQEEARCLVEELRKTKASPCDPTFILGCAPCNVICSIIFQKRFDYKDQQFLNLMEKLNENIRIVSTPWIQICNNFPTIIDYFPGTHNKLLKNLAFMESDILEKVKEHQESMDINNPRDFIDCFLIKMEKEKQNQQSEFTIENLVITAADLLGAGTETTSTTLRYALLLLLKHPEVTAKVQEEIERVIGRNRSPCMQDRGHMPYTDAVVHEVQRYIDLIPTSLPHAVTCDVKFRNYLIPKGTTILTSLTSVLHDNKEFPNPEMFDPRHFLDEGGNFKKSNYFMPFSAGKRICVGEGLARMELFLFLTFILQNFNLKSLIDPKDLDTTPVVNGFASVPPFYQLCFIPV

SMILES	Potency [1]	Potency [2]	Potency [3]	Potency [4]
CCC(CN)=C(c1ccccc1)c1ccccc1	4.36 µM (active)	15.5 µM (active)		
CCCCCCCCOc1ccccc1C(=O)Nc1ccc(C(=O)OCC[N+](C)(CC)CC)cc1	3.89 µM (active)	4.36 µM (active)	inactive	
NC(=O)NS(=O)(=O)c1ccc(N)cc1	inactive	inactive	inactive	inactive
Oc1ccc2cc(SSc3ccc4cc(O)ccc4c3)ccc2c1	35.6 µM (active)	71.1 µM (active) and 39.9 µM (active)	63.4 µM (active) and 63.3 µM (active)	inactive
NNc1nc(-c2ccc(N)cc2)cs1	79.6 µM (active)	31.7 µM (active)	35.6 µM (active)	inactive
O=C1Cc2cc(CCN3CCN(c4nsc5ccccc45)CC3)c(Cl)cc2N1	21.9 µM (active)	27.5 µM (active)		
CC(C)(C)CC(C)(C)c1ccc(O)c(Cc2ccc(Cl)cc2Cl)c1	1.74 µM (active)	5.49 µM (active)	15.5 µM (active)	
CC/C(=C(\c1ccc(O)cc1)c1ccc(OCCN(C)C)cc1)c1ccccc1	44.9 µM (active)	71.2 µM (active)	inactive	
Cc1cccc(N(C)C(=S)Oc2ccc3c(c2)C2CCC3C2)c1 (centres undefined)	1.74 µM (active)	15.5 µM (active)	9.11 µM (active)	
Cn1cc(C(=O)[C@@H]2CCc3nc[nH]c3C2)c2ccccc21	8.71 µM (active)	inactive		
CN(C/C=C/C#CC(C)(C)C)Cc1cccc2ccccc12	17.4 µM (active)	15.5 µM (active)	17.4 µM (active)	
NC(=O)N1C(=O)C(C(=O)c2cc(Cl)cs2)c2cc(F)c(Cl)cc21 (centres undefined)	79.6 µM (active)	6.33 µM (active)		
CCCN(CCC)C(=O)C(CCC(=O)OCCCN1CCN(CCOC(=O)Cc2c(C)n(C(=O)c3ccc(Cl)cc3)c3ccc(OC)cc23)CC1)NC(=O)c1ccccc1 (centres undefined)	8.71 µM (active)	4.9 µM (active)		
COCCCC/C(=N\OCCN)c1ccc(C(F)(F)F)cc1	0.692 µM (active)	3.89 µM (active)	0.204 µM (active)	
OCc1c[nH]c2ccccc12	2.52 µM (active)	7.52 µM (active)	29.1 µM (active)	inactive
Fc1ccc([C@@H]2CCNC[C@H]2COc2ccc3c(c2)OCO3)cc1	inactive	inactive	12.9 µM (active)	
CCCCCCC[N+](CC)(CC)CCCCc1ccc(Cl)cc1	inactive	inactive	inactive	
COc1ccc(-c2ccc3cc(C(=O)O)ccc3c2)cc1C12CC3CC(CC(C3)C1)C2	inactive	inactive	inactive	
O=C(NO)C1(NS(=O)(=O)c2ccc(Oc3ccc(F)cc3)cc2)CCOCC1	71 µM (active)	56.4 µM (active)	inactive	inactive
Cc1cc(O)c2ccccc2c1O	11 µM (active)	12.3 µM (active)	1.23 µM (active)	3.38 µM (active)
CCC(Cl)C(Cl)C(Cl)CC(Cl)C(Cl)C(C)Cl (centres undefined)	1.26 µM (active)	7.96 µM (active)	35.6 µM (active)	
CCCC(=O)OC[C@@H](OC(=O)CCC)[C@@H](OC(=O)CCC)[C@H](Cn1c2nc(=O)[nH]c(=O)c-2nc2cc(C)c(C)cc21)OC(=O)CCC	8.71 µM (active)	13.8 µM (active)		
C[C@@H](NCCCc1cccc(C(F)(F)F)c1)c1cccc2ccccc12	8.71 µM (active)	inactive		
ON=C1CCCC1	32.8 µM (active)	41.3 µM (active)	36.8 µM (active)	
CC(C)(C)C(=O)OCOC(=O)[C@@H]1N2C(=O)[C@@H](NC(=O)[C@H](N)c3ccccc3)[C@H]2SC1(C)C	inactive	24.5 µM (active)	inactive	inactive
O=c1[nH]sc2cc(Cl)ccc12	inactive	13.8 µM (active)	24.5 µM (active)	inactive
Oc1cccc(-c2c3nc(c(-c4cccc(O)c4)c4ccc([nH]4)c(-c4cccc(O)c4)c4nc(c(-c5cccc(O)c5)c5ccc2[nH]5)CC4)C=C3)c1	38.9 µM (active)	13.8 µM (active)	inactive	inactive
CC[C@H](c1ccc(O)cc1)[C@@H](CC)c1ccc(O)cc1	79.6 µM (active) and inactive	39.9 µM (active) and 30.9 µM (active)	inactive	inactive
CC1=C(/C=C/C(C)=C/C=C/C(C)=C/C=O)C(C)(C)CCC1	39.7 µM (active)	44.6 µM (active)		
